Compounds with a hit are over-represented: about 0.71% of the library has one in this group of screens.
TR SRC2 fluor cs = Texas Red fluorescence interference in TRb-SRC2 counter-screen. TRb/SRC2 Texas Red total fluorescence interference. Potency, µM (series often up to 106 µM), for inactives: at the highest dose fluorescence change, negative = quenching. actives 0.29% (n = 280,000); active = well fitted curve in either direction with a large enough effect; inconclusive = small, poorly fitted or top-dose-only effect; note: % is set by controls: 0 for no effect and ±100 for the full control effect
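Flags fluorescent or light-absorbing compounds by total fluorescence, S + 2P, at 555 nm excitation and 632 nm emission. Mixture: 20 nM Texas Red SRC2 peptide, 0.6 uM human TRb LBD, 1 uM T3, 5% DMSO; compound exposure 5 h at ambient temperature.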
ERG-DNA inh = blocks human ERG Ets domain binding to DNA | P11308 | fluorescence polarization, His-ERG Ets domain / labelled DNA | Potency, µM (top dose mostly 76.9 µM), without a hit: at the highest dose FP activity, negative = inhibition, usual class: inhibitors | actives 0.028% (n = 370,000); active = well fitted inhibition curve with a large enough effect in the polarisation, with a control signal flat; inconclusive = small, poorly fitted or top-dose-only effect, or effect the other way, or a change in a side signal; inactive = no such curve, though single readings can be large or run the other way; the % refers to the polarisation;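 note: polarization taken with two DNA probes labelled with fluorescein and Texas red; % of control where 0% means no effect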
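His-tagged ERG Ets domain (1 uM in the protein solution; 300mM KCl, 50mM Tris-HCl, 1mM EDTA, 1mM DTT, pH 7.5) received compound, then a probe mix of 5 nM fluorescein-DNA and 100nM Texas-615-DNA. Fluorescence polarization was read for both dyes.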
TRb SRC2 PPI = disrupts binding of human TR beta to SRC2; AID 1469; P10828; Potency, µM (highest dose often 106 µM), for the others: top-dose activity change, negative = inhibition, most hits filed as inhibitors; TRbeta-SRC2 peptide binding, fluorescence polarization; receptor liganded with 1 µM T3; actives 0.065% (n = 280,000);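 note: plate controls were bound peptide for no effect and peptide without receptor for full effect; nearly all actives have a fitted effect of over 50% in size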
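Decrease in fluorescence polarization of 20 nM Texas Red SRC2 coactivator peptide flagged inhibition of its binding to 0.6 uM TRb LBD; 1 uM T3 included, incubation 5 hr, ex 555/em 632 nm.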
RECQ1 inh-1 = RECQ1 (human) helicase inhibition; Potency, µM (highest dose often 57.3 µM), for inactives: at the top dose activity, negative = inhibition, most hits filed as inhibitors; actives 0.54% (n = 240,000); RECQ1 DNA unwinding, red fluorescence kinetic read;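 note: plate controls were vehicle for no effect and no enzyme for full effect; nearly all actives have a fitted effect of over 30% in size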
Target sequence (P46063 whole entry, looked up): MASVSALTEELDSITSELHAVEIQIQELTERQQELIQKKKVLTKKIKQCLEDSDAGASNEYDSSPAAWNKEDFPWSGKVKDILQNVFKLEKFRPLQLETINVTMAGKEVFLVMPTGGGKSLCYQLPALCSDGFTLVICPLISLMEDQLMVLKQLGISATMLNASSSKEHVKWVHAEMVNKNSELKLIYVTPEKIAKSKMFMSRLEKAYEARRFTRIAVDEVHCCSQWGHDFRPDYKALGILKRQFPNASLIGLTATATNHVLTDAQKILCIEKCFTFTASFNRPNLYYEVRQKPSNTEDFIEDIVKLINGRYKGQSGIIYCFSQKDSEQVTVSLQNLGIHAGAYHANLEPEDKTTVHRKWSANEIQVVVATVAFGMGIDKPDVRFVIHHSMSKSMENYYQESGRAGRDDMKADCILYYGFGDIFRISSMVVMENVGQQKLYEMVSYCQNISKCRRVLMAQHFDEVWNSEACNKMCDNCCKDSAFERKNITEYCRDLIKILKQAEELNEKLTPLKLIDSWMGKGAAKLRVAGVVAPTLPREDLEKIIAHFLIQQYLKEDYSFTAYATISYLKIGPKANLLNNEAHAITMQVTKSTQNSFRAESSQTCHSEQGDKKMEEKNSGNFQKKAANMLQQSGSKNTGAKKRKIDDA
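RECQ1T1 50 nM; forked duplex (20 bp + 30-nt ss tails) 200 nM, ATP 2 mM final; pH 8.0, 2 mM MgCl2, 2.5 ug/ml poly(dI-dC); 15 min compound preincubation; discontinuous kinetic read over 2 h at RT.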
BLM helicase inh = Bloom syndrome helicase (human) inhibition; AID 2528; actives 0.2% (n = 350,000); Potency, µM (top dose mostly 56.1 µM), for inactives: at the top dose activity change, negative = inhibition, usual class: inhibitors; recombinant BLM DNA unwinding, fluorescence dequenching; P54132;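 note: plate controls were vehicle for no effect and no enzyme for full effect; nearly all actives have a fitted effect of over 35% in size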
GoLoco inh red = blocks human Gai1 binding to RGS12 GoLoco peptide, red readout; P63096; Gai1:RGS12 GoLoco peptide FP, rhodamine, 10 min; Potency, µM (titrated, usually from 61.6 µM), inactives show at the top dose activity, negative = inhibition, actives largely listed as inhibitors; actives 0.44% (n = 230,000); AID 880; active = well fitted inhibition curve with a large enough effect, not every such curve was filed as active; inactive = no such curve, though single readings can be large or run the other way; note: % is set by controls: 0 for no effect and ±100 for the full control effect; nearly all actives have a fitted effect of over 30% in size
RECQ1 conf = confirmation of human RECQ1 helicase inhibitors. shares compounds with RECQ1 inh-1. RECQ1 helicase DNA unwinding, fluorescence. Potency, µM (doses to about 229 µM), without a hit: at the top dose activity change, negative = inhibition, most hits filed as inhibitors. actives 28% (n = 610). AID 2708; note: % is set by controls: 0 for no effect and ±100 for the full control effect; nearly all actives have a fitted effect of over 45% in size
ADP FP counter = displaces ADP in a fluorescence polarization counter-screen for RECQ1 hits | shares compounds with RECQ1 inh-1 | ADP fluorescence polarization displacement counterscreen | Potency, µM (doses to about 228 µM), for the others: at the highest dose activity change, negative = inhibition, most hits filed as inhibitors | actives 27% (n = 530); note: % is set by controls: 0 for no effect and ±100 for the full control effect; nearly all actives have a fitted effect of over 45% in size
RECQ1 inh-2 = RECQ1 helicase inhibition confirmed, round 2; shares compounds with RECQ1 inh-1; recombinant RECQ1 DNA unwinding, red fluorescence; actives 15% (n = 1,100); Potency, µM (series often up to 119 µM), without a hit: top-dose activity, negative = inhibition, hits mostly inhibitors; AID 504841; note: % is set by controls: 0 for no effect and ±100 for the full control effect; nearly all actives have a fitted effect of over 50% in size
* marks the source's active call; other numbers are inactive results; i = inactive; ? = inconclusive; nt = no result shown; ! = not confirmed by another sample; [ ] = remark or other dose. Unless noted, calls come from the whole dose curve; as a rule, active = well fitted curve in the direction sought with a large enough effect; inconclusive = small, poorly fitted or top-dose-only effect, or another doubt; inactive = no such curve, though single readings can be large; an effect the other way counts as inactive or inconclusive. Potency is the fitted concentration of half-maximal effect.

SMILES | TR SRC2 fluor cs | ERG-DNA inh | TRb SRC2 PPI | RECQ1 inh-1 | BLM helicase inh | GoLoco inh red | RECQ1 conf | RECQ1 inh-2 | others
CC(C)[C@@H](Nc1ccc(C(F)(F)F)cc1Cl)C(=O)OC(C#N)c1cccc(Oc2ccccc2)c1 (stereo partly drawn) | 3%[201 µM] | nt | -4%[201 µM] | nt | nt | nt | nt | nt
CCOc1ccc(-c2nc3ccc(-c4nc5ccc(N6CCN(C)CC6)cc5[nH]4)cc3[nH]2)cc1 | -30% | nt | -7% | 13µM* | ? | 34% | nt | 5.6µM*!
CCC[CH2][Sn](=[O])[CH2]CCC | -5%[201 µM] | nt | 1%[201 µM] | nt | nt | nt | nt | nt
CCCN1CCCC2Cc3[nH]ncc3CC21 (stereo not drawn) | 35µM*![quencher] | nt | 1% | -1% | 4% | -4% | nt | nt
CCCCNC(=O)Oc1c(Br)cc2sc(=O)oc2c1Br | -7% | nt | -9% | 11µM* | -9% | -9% | 5%[114 µM] | nt | ADP FP counter=12%[91.9 µM]
CCC(C)(C)c1cc(-n2nc3ccccc3n2)c(O)c(C(C)(C)CC)c1 | -4%[201 µM] | nt | -1%[201 µM] | nt | nt | nt | nt | nt
CN1C[C@H](C(=O)N[C@]2(C)O[C@@]3(O)[C@@H]4CCCN4C(=O)[C@H](Cc4ccccc4)N3C2=O)C=C2c3cccc4[nH]cc(c34)C[C@H]21 | ? | nt | -15% | ? | -12% | -9% | ? | nt | ADP FP counter=7.1µM*
Cc1cc(Cl)ccc1O[C@H](C)C(=O)O | -4%[201 µM] | nt | 2%[201 µM] | nt | nt | nt | nt | nt
CCCCNC(=O)c1c(N)n(CCCOC)c2nc3ccccc3nc12 | 1% | 9% | ? | ? | ? | -1% | nt | -11%
CC[C@@H](CO)NC(=O)[C@@H]1C=C2c3cccc4[nH]cc(c34)C[C@H]2N(C)C1 | 12% | -16% | -17% | 35µM* | -17% | 8% | 3% | nt | ADP FP counter=112µM*
N#CC1=C(N)Oc2n[nH]c(-c3cccs3)c2C1c1ccco1 (stereo not drawn) | 6% | 3% | -19% | 32µM* | -13% | 237% | nt | nt
CCN(CC)CCOC(=O)C(O)(c1ccccc1)c1ccccc1 | -4% | 0% | 1% | -9% | -3% | 16% | nt | nt
O=C(O)c1ccc(-c2ccc3cc(C45CC6CC(CC(C6)C4)C5)c(O)cc3c2)cc1 | ? | nt | ? | 20µM* | -1% | nt | 100µM* | ? | ADP FP counter=112µM*
O=c1c2ccccc2nc(-c2ccccc2F)n1-c1ccccc1 | nt | 1% | nt | nt | -2% | nt | nt | nt
CCOP(=O)(OCC)C(NC(=O)c1cccc(C)c1)C(Cl)(Cl)Cl (stereo not drawn) | -3% | 12% | 0% | i | -1% | 3% | nt | nt
CCCCCCCCCCCCC1=C(OC(C)=O)C(=O)c2ccccc2C1=O | 0%[201 µM] | nt | -9%[201 µM] | nt | nt | nt | nt | nt
COc1cc(O)c(C(=O)O)c(-c2cc(O)c(O)cc2C)c1 | -6% | -16% | -7% | ? | 4% | -16% | nt | ?
N#CC(C#N)=Cc1ccc([N+](=O)[O-])c(O)c1 | -8% | nt | -8% | ? | -7% | -50% | nt | nt
CCN(CC)S(=O)(=O)c1ccc(N=Cc2c(O)n(-c3ccccc3)c(=O)[nH]c2=O)cc1 | -1% | 7% | 0% | -4% | -1% | -3% | nt | nt
O=C(O)CCn1cc(C=C2C(=O)NC(=O)NC2=O)c(-c2cc3ccccc3oc2=O)n1 | 1% | 10% | -2% | 21% | 3% | 29% | 15% | nt | ADP FP counter=-3%
CCN(CC)C(=O)N[C@@H]1C=C2c3cccc4[nH]cc(c34)C[C@H]2N(C)C1 | 2% | nt | 1% | ? | -8% | -26% | -6% | nt | ADP FP counter=22µM*
C1=Cc2cccc3cccc1c23 | -1%[201 µM] | nt | 2%[201 µM] | nt | nt | nt | nt | nt
Nc1ccc([N+](=O)[O-])cc1Cl | -4%[201 µM] | nt | -4%[201 µM] | nt | nt | nt | nt | nt
CCCNC(=O)c1c(N)n(Cc2ccc3c(c2)OCO3)c2nc3ccccc3nc12 | 3% | -10% | -27% | -7% | -9% | 9% | nt | nt
ClC1=C(Cl)[C@]2(Cl)[C@H]3[C@H]([C@@H]4C=C[C@H]3C4)[C@]1(Cl)C2(Cl)Cl | -4%[201 µM] | nt | -2%[201 µM] | nt | nt | nt | nt | nt
SMILES | TR SRC2 fluor cs | ERG-DNA inh | TRb SRC2 PPI | RECQ1 inh-1 | BLM helicase inh | GoLoco inh red | RECQ1 conf | RECQ1 inh-2 | others
CCNc1nc(NC(C)C)nc(OC)n1 | -1%[201 µM] | nt | 0%[201 µM] | nt | nt | nt | nt | nt
O=C1C=CC(=O)C(Cl)=C1 | -8% | nt | -1% | 20µM* | -16% | 1.8µM* | ? | nt | ADP FP counter=16µM*
CCOc1ccc(N2C(=O)/C(=C/c3ccc(C)o3)C(=O)NC2=S)cc1 | nt | 36% | nt | nt | -16% | nt | nt | nt
CN(C)[C@@H]1C(=O)C(C(N)=O)=C(O)[C@]2(O)C(=O)C3=C(O)c4c(O)ccc(Cl)c4[C@](C)(O)[C@H]3C[C@@H]12 | 1%[53 µM] | nt | 0%[53 µM] | 0%[25.9 µM] | 5%[21.4 µM] | 0%[21.6 µM] | nt | nt
CCCOc1ccc(N2C(=O)CC(N3CC=C(c4ccccc4)CC3)C2=O)cc1 (stereo not drawn) | -6% | 17% | 6% | -1% | -8% | 64% | nt | nt
CCOc1ccc(N=C2SCCCN2C)cc1 | -2% | 3% | -2% | 6% | 2% | 18µM* | nt | nt

From PubChem BioAssay
